This is one part of a sample in which hits are shown more often than they occur.
NS1 function inh = influenza NS1 inhibition; Potency, µM (doses to about 46.1 µM), inactives show at the top dose activity, positive = more growth; 0.4% of 270,000 active; AID 2326; calls by dose curve; note: actives are rising curves; nearly all actives have a fitted effect of over 50% in size
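S. cerevisiae expressing influenza A NS1, grown in glucose, washed, then diluted 1:100 into pH 6.0 -URA galactose medium with 23 nl compound. Growth recovery read as OD600; NS1-free strain serves as control.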
Cruzain inh Det = blocks cruzain activity in presence of Triton detergent; purified cruzain, Z-FR-AMC fluorescence, 0.01% Triton; Potency, µM, for inactives: max response, negative = inhibition, usual class: inhibitors; 0.43% of 200,000 active;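 note: plate controls were neutral wells for no effect and buffer without enzyme for full effect; nearly all actives have a fitted effect of over 40% in size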
Target sequence (P25779 123-467 limits assumed): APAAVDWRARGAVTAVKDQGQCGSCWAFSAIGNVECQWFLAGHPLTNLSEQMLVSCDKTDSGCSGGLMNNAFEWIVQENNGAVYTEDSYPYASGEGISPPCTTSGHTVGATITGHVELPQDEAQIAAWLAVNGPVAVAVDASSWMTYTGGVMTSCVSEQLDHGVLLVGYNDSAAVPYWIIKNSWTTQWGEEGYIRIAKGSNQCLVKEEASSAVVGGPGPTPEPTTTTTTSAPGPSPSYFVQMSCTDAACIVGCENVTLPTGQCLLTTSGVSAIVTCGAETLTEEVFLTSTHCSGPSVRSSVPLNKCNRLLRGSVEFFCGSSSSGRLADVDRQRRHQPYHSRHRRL
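Detergent-containing run (0.01% Triton X-100) in acetate buffer pH 5.5 with 5 mM DTT: enzyme at 1.5 nM final, 15 min compound preincubation at room temperature, then 2 uM Z-FR-AMC substrate. Activity taken as 60 s fluorescence increase at 360/450 nm.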
Cruzain inh noDet = inhibitors of Trypanosoma cruzi cruzain without detergent; P25779; purified cruzain, Z-FR-AMC fluorescence, no detergent; Potency, µM, inactives show max response, negative = inhibition, actives largely listed as inhibitors; 2.3% of 200,000 active; AID 1476;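 note: plate controls were enzyme without inhibitor for no effect and buffer without enzyme for full effect; nearly all actives have a fitted effect of over 40% in size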
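Detergent-free condition (0.00005% Triton X-100) in acetate buffer pH 5.5 with DTT. 1.5 nM enzyme and compound were pre-mixed 15 min, then 2 uM Z-FR-AMC substrate added; reaction progress from fluorescence change between first and third reads (60 s).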
The depositor's hits bear a star; ? = inconclusive; . = not tested or not shown. Unless noted, calls come from the whole dose curve; as a rule, active = well fitted curve in the direction sought with a large enough effect; inconclusive = small, poorly fitted or top-dose-only effect, or another doubt; inactive = no such curve, though single readings can be large; an effect the other way counts as inactive or inconclusive. Potency is the fitted concentration of half-maximal effect.

SMILES | NS1 function inh | Cruzain inh Det | Cruzain inh noDet
Cc1cc(F)ccc1NC(=O)CCS(=O)(=O)c1cccc2nsnc12 | . | -3% | 0%
COC(=O)C(C(=O)OC)[C@@H](NC(=O)OCc1ccccc1)c1ccccc1 | . | 0% | -16%
O=C(Nc1cnn(C23CC4CC(CC(C4)C2)C3)c1)c1cc(-c2ccccc2)on1 | -3% | -7% | ?
COc1ccc(OC)c(S(=O)(=O)NCCc2sc(-c3ccc(C)cc3)nc2C)c1 | . | -8% | ?
c1ccc(-c2csc(NC3CCCCC3)n2)cc1 | -6% | . | .
COCC(=O)Nc1ccc(Nc2ccccc2)cc1 | ? | 5% | 25µM*
Cc1oc(-c2ccccc2Cl)nc1CS(=O)CC(=O)N1CCN(c2cccc(C(F)(F)F)c2)CC1 (stereo not drawn) | . | -13% | ?
Cc1ccc(/C=N/N2CCN(Cc3cccc4ccccc34)CC2)s1 | 13% | 0% | 10µM*
O=C(CSc1nc2ccccc2c2ccccc12)c1ccccc1 | -3% | -8% | 4%
CCOC(=O)c1sc(-c2ccccc2)cc1NC(=O)Nc1ccc([N+](=O)[O-])cc1 | -10% | -3% | 10µM*
Nc1c(N=Nc2ccc(-c3ccc(N=Nc4cc(S(=O)(=O)O)c5ccccc5c4N)cc3)cc2)cc(S(=O)(=O)O)c2ccccc12 | . | 2.8µM* | ?
COc1ccccc1[C@H]1C(c2cccc(Cl)c2)=NN(c2ccccc2)[C@@H]1CO | . | 0% | ?
COc1ccccc1-c1cc(-c2ccc(C)cc2)nc(SCc2nnc(-c3ccccc3)o2)c1C#N | -9% | 0% | 4µM*
CC1=C(O)C(=O)[C@H]2O[C@@H]2C1=O | . | -8% | -5%
Nc1nc(SCC(=O)c2ccc(Br)cc2)c2[nH]cnc2n1 | -2% | -3% | -9%
CC/C=C\C/C=C\C/C=C\C/C=C\C/C=C\C/C=C\CCC(=O)O[C@H](COCCCCCCCCCCCCCCCC)COP(=O)([O-])OCC[N+](C)(C)C | . | 2% | ?
CC(C)=NNc1nc(-c2ccccc2)cs1 | ? | -1% | -9%
CCC1CCc2nc3sc(C(=O)Nc4cccc(F)c4)c(N)c3cc2C1 (stereo not drawn) | . | -5% | 5µM*
CCc1ccccc1NC(=O)CN(c1ccccc1)S(=O)(=O)c1ccsc1C(=O)OC | . | 5% | 11%
COc1ccc(-c2noc(CSc3nnc(-c4ccncc4)n3-c3ccc(OC)cc3)n2)cc1 | . | 2% | ?
CO[C@@H]1/C=C\O[C@]2(C)Oc3c(C)c(O)c4c(O)c(c(CN5CCN(C)CC5)c(O)c4c3C2=O)NC(=O)/C(C)=C\C=C[C@@H](C)[C@@H](O)[C@H](C)[C@@H](O)C(C)[C@H](OC(C)=O)[C@@H]1C (stereo partly drawn) | -19% | -14% | ?
CCOC(=O)c1c(NC(=O)C(C)N2CCN(S(=O)(=O)c3cccs3)CC2)sc2c1CCC(C)C2 (stereo not drawn) | 4% | -1% | 7.9µM*
O=C(Nc1ccc2nc(-c3ccco3)c(-c3ccco3)nc2c1)N1CCCCCC1 | ? | 14µM* | 2µM*
COc1cc2c(cc1OC)C1=NC(=O)CN1C(SCc1ccc(C)cc1)=N2 | ? | 6% | -9%
CCc1ccc(NC(=O)CSc2nc(-c3cccc(OC)c3)nc3c2Cc2c(CO)cnc(C)c2O3)cc1 | . | -2% | 9%
SMILES | NS1 function inh | Cruzain inh Det | Cruzain inh noDet
CCOc1ccc(NC(=O)CSc2nc(=O)[nH]c3c2CCC3)cc1 | . | 1% | -11%
Cc1cc(C)cc(N2C(=O)CS(=O)(=O)C23C(=O)N(C)c2ccccc23)c1 (stereo not drawn) | . | -1% | -20%
CC(=O)c1ccc(NC(=O)c2nc(-c3ccccc3)n(-c3ccc(Cl)cc3)n2)cc1 | . | -5% | 13µM*
COc1ccccc1-c1nn2c(-c3ccco3)nnc2s1 | -58% | -5% | ?
O=C(Nc1ccc(-c2nc3ccc(NC(=O)c4cccs4)cc3[nH]2)cc1)c1cccs1 | 2% | 11µM* | 25µM*
COCCN1CCn2c(nc3cc(NC(C)=O)ccc32)C1 | 9% | . | .
CC(C)(C)C1CCc2c(sc(N)c2C(N)=O)C1 (stereo not drawn) | -2% | -15% | 25µM*
Cc1ccc(C(=O)O/N=C/c2c(C)nn(C)c2Cl)cc1 | -6% | . | .
Cc1ccc(NC(=O)CSc2nc3c(sc4ccccc43)c(=O)n2CCCC(=O)NC2CCCC2)cc1C | . | 3% | 7%
COc1ccc([N+](=O)[O-])cc1NC(=O)CC(c1ccccc1)c1ccccc1 | 16% | -3% | 25µM*
CCCSc1nc2c(cnn2-c2ccc(Cl)cc2)c(=O)[nH]1 | -3% | 0% | 10µM*
COc1cc(NC(=S)NC(=O)c2ccc(C(C)(C)C)cc2)ccc1NC(=O)c1cccs1 | 10% | 3% | 13µM*
O=[N+]([O-])c1cccc(-c2ccc(/C=N/n3c(-c4ccccc4)n[nH]c3=S)o2)c1 | 9% | -4% | 16µM*
Cc1ccn2cc(-c3cccc(S(=O)(=O)N4CCCCC4)c3)nc2c1 | -5% | . | .
O=C(O)/C=C\C(=O)Nc1ccc2c(c1)C(=O)c1cc(F)ccc1-2 | 5% | -4% | -8%
COc1c(CO)cc(CO)cc(CO)c1=O | . | -4% | -12%
COc1cccc(C(=O)NCCSc2c(-c3ccc(F)cc3)[nH]c3ccccc23)c1OC | . | -4% | ?
C/C(=N\NC(=O)C(=O)Nc1cccc(C(F)(F)F)c1)c1ccc(Cl)s1 | 8% | 0% | 16µM*
COC(=O)/C=C1/SC(=NC(=O)c2ccccc2)NC1=O | 10% | -22% | 1%
O=C(NCCCc1nc2ccccc2n1Cc1c(F)cccc1Cl)C1CCCCC1 | . | -1% | -10%
COc1ccc(Cl)cc1NC(=O)c1cn(C2CCCCC2)c(=O)c2c1c1ccccc1n2C | . | -1% | 10µM*
Cc1ccc(C(=O)Nc2ccc(NC(=O)c3cccs3)cc2)cc1[N+](=O)[O-] | -5% | . | .
Cc1ccc(NC(=O)c2oc3ccccc3c2NC(=O)C2CCCCC2)cc1 | . | 2% | -7%
COc1cc(O)c(C(=O)O)c(O)c1 | . | 2% | -3%
C/C(=N\N=C(/N)SC1CC(=O)N(c2ccc(Cl)c(Cl)c2)C1=O)c1cccs1 (stereo not drawn) | -4% | -7% | 32µM*
SMILES | NS1 function inh | Cruzain inh Det | Cruzain inh noDet
O=C(CSc1nc2c([nH]c3ccccc32)c(=O)n1-c1ccccc1)Nc1ccc(Cl)c(Cl)c1 | . | -1% | 13µM*
CCCOc1ccc(C(=O)NC(=S)Nc2nc3ccccc3s2)cc1 | -5% | 2% | ?
CCC(=O)N1CCc2cc(S(=O)(=O)NCCC(=O)Nc3cc(C)ccc3OC)ccc21 | . | 0% | -6%
COc1ccc(C2/C=C\CN(C(=O)C3CCCC3)[C@H](Cc3ccccc3)C(=O)N2Cc2ccc(F)cc2)cc1 (stereo partly drawn) | 9% | . | .
Cn1cc(SCC(=O)Nc2ccc3c(c2)OCO3)c2ccccc21 | -81% | -6% | -17%
N[C@@H](CP(=O)(O)O)C(=O)O | 0% | -3% | 6%
COc1ccc2c(c1)c(=O)c(C(=O)c1ccc(F)cc1)cn2CC(=O)Nc1ccc2c(c1)OCO2 | . | -4% | -8%
COc1cccc(-n2ccnc2SCC(=O)Nc2c(C)cc(C)cc2C)c1 | . | -2% | 0%
COc1ccc(-c2csc(NC(=O)Nc3ccccc3)n2)cc1 | 3% | . | .
CCOc1ccc(NC(=O)CSc2nc(C)c(C(=O)Nc3ccccc3)c(-c3ccc(Cl)cc3)c2C#N)cc1 | . | -4% | -21%
O=C(NCc1ccccc1Br)c1ccc2nc(N3CCCCC3)sc2c1 | . | 0% | -6%
Cc1nc(Nc2ccc(Cl)cc2Cl)sc1C(=O)Nc1ccccc1 | 5% | -5% | -8%
